Sampled rows, rich in hits. Any-hit rate of the full collection: about 17%.
HT1080NT lethal = qHTS for induction of synthetic lethality in tumor cells producing 2HG: qHTS for the HT-1080-NT fibrosarcoma cell line. actives 1.6% (n = 360,000). HT-1080-NT fibrosarcoma viability, CellTiter-Glo ATP luminescence, 48 h. Potency, µM (series often up to 46.1 µM), without a hit: at the top dose activity, negative = less viability, hits mostly cytotoxic. AID 686970, 2013;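 also: NT is the 2HG producing partner of a matched IDH1 knockdown line; 0% = DMSO-treated cells and -100% = media-only wells without cells; nearly all actives have a fitted effect of over 55% in size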
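Compounds were tested in concentration-response format on HT-1080-NT cells for 48 hours at 37 degrees C. Cell viability came from CellTiter-Glo luminescence; curves were classified by r2, response magnitude and activity.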
TDP1 cell noCPT = qHTS for Inhibitors of human tyrosyl-DNA phosphodiesterase 1 (TDP1): qHTS in cells in absence of CPT; actives 15% (n = 420,000); Potency, µM (highest dose often 46.2 µM), without a hit: top-dose activity change, negative = growth inhibition, hits mostly inhibitors; DT40 Tdp1-/- hTDP1 cells, no CPT, ATP luminescence, 48 h; also: % is scaled to controls: 0 for no effect and ±100 for the full control effect; nearly all actives have a fitted effect of over 55% in size
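Stably hTDP1-transfected Tdp1-null chicken DT40 cells were treated with library compounds minus camptothecin and grown for at least 48 hr at 37 °C, after which cellular ATP was quantified by luminescence.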
TGFb SMAD3 inh = qHTS for Inhibitors of TGF-b. HepG2 CAGA-GFP TGF-b/SMAD3 reporter, GFP fluorescence, 18 h; TGF-beta stimulated, 500 pg/mL final. Potency, µM (titrated, usually from 46.1 µM), inactives show at the top dose activity, negative = inhibition, usual class: inhibitors. actives 1.2% (n = 410,000); also: % is scaled to controls: 0 for no effect and ±100 for the full control effect; nearly all actives have a fitted effect of over 65% in size
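Cell-based qHTS in HEPG2 carrying a CAGA-GFP Smad reporter; compounds added before 500 pg/mL final TGF-beta, 18 h incubation at 37 degrees C, GFP fluorescence quantified per cell by imaging cytometry.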
HT1080 IDH1KD tx = qHTS for induction of synthetic lethality in tumor cells producing 2HG: qHTS for the HT-1080-IDH1KD cell line | HT-1080 IDH1 knockdown viability, ATP luminescence, 48 h | Potency, µM (top dose mostly 46.1 µM), for the others: at the highest dose activity, negative = toxicity, usual class: cytotoxic | actives 2% (n = 360,000);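 also: 0% = DMSO wells and -100% = cell-free medium wells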
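CellTiter-Glo luminescence after 48 h compound exposure at 37 degrees C of IDH1-knockdown HT-1080 cells in 5% FBS RPMI. %Activity scaled between DMSO wells and cell-free media wells, with curves fitted and assigned curve classes.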
TDP1 cell CPT = qHTS for Inhibitors of human tyrosyl-DNA phosphodiesterase 1 (TDP1): qHTS in cells in presence of CPT | chicken DT40 Tdp1-/-;hTDP1 cells + 20 nM CPT, ATP luminescence, 48 h | Potency, µM (series often up to 46.2 µM), without a hit: at the top dose activity change, negative = growth inhibition, usual class: inhibitors | actives 12% (n = 420,000) | AID 686979, 2013; also: % is scaled to controls: 0 for no effect and ±100 for the full control effect; nearly all actives have a fitted effect of over 55% in size
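Cell growth measured by CellTiter-Glo luminescence after a minimum 48 h, 37 C compound exposure with 20 nM CPT in Tdp1-knockout DT40 cells stably expressing hTDP1, seeded 400/well; qHTS titration format.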
HepG2 viability = qHTS for Inhibitors of TGF-b: Cytotox Counterscreen | HepG2 CAGA-GFP viability, ATP luminescence, 18 h | Potency, µM (titrated, usually from 46.1 µM), inactives show at the top dose activity change, negative = cytotoxicity, actives largely listed as cytotoxic | actives 0.76% (n = 410,000)
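CellTiter-Glo luminescence gave cytotoxicity after 18 hours at 37 degrees C. The cells were HepG2 CAGA-GFP in 1% FBS DMEM, stimulated with 500 pg/mL TGF-beta after compound addition. %Activity was normalised to no-cell wells (complete cell-killing) and DMSO (no toxicity), and curves were fitted and classified.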
* marks the source's active call; other numbers are inactive results; u = inconclusive; x = no result given; [ ] = dose if it differs, or a comment. Calls follow the shape of the dose curve; as a rule, active = well fitted curve in the direction sought with a large enough effect; inconclusive = small, poorly fitted or top-dose-only effect, or another doubt; inactive = no such curve, though single readings can be large; an effect the other way counts as inactive or inconclusive. Potency is read from the fitted curve at half-maximal effect.

SMILES	HT1080NT lethal	TDP1 cell noCPT	TGFb SMAD3 inh	HT1080 IDH1KD tx	TDP1 cell CPT	HepG2 viability
COc1ccc(CCn2c(C)nc3ccccc3c2=O)cc1OC	18.0%	20.6µM*	-1.0%	8.1%	u	-17.5%
CC(C)Cn1c(N)c(C(=O)COC(=O)c2ccc(Br)cc2)c(=O)n(C)c1=O	-12.3%	23.1µM*	-25.5%	-23.3%	u	-5.6%
COc1ccc(CCN(C)Cc2cccc3ccccc23)cc1OC	-10.0%	-25.3%	-13.3%	-15.1%	u	-49.0%
COc1ccc(-c2cc(=O)oc3cc(OCC(=O)NCc4ccccn4)ccc23)cc1	16.7%	23.1µM*	u	2.9%	u	-58.3%
CC1(C)Cc2c(sc3ncnc(NNC(=S)NCc4ccccc4)c23)CO1	u	23.1µM*	u	1.84µM*	u	-14.7%
Oc1ccc(Cl)c(CN2CCN(c3ncc(Cc4ccccc4)cn3)CC2)c1	u	18.4µM*	x	u	u	x
N[C@@]1(C(=O)O)CN[C@H](C(=O)O)C1	x	-13.8%	x	x	-3.6%	x
CCOC(=O)N1CCN(C(=O)C[C@@H]2C[C@@]3(C(=O)OCC)CCC=C3N(Cc3ccc4c(c3)OCO4)C2=O)CC1	u	u	x	u	-27.8%	x
COc1ccc(/C=N/n2cc(-c3ccccc3)nc2N)cc1	-13.8%	5.17µM*	-23.1%	-12.4%	3.26µM*	-10.2%
Cc1ccn2cc(C(=O)Nc3cccc(C(=O)NC4CC4)c3)nc2c1	-1.5%	16.4µM*	0.3%	-3.6%	u	-9.8%
O=[N+]([O-])c1ccc2c(c1)c(-c1ccccc1)nc1nncn12	-0.2%	7.31µM*	12.8%	-16.0%	3.2%	10.3%
CCc1ccc(C(=O)NNc2ccccc2F)cc1	u	-10.1%	0.0%	u	-16.2%	17.3%
O=C(c1cc[n+]([O-])cc1)N1CCCC(N2CCN(c3cccc(C(F)(F)F)c3)CC2)C1 (stereo unspecified)	-12.2%	u	-16.4%	-8.3%	10.3µM*	-12.5%
CCCc1c(C)nc(N2CCN(c3ccccc3F)CC2)[nH]c1=O	12.2%	-25.7%	-14.4%	8.2%	-21.5%	5.4%
O=C(C[n+]1cc(Br)cc(Br)c1)c1ccc(I)cc1	x	-24.8%	6.5%	x	-14.0%	9.2%
CC1(C)CC(NCCN2CCN(C3=CC(=C(C#N)C#N)CC(C)(C)C3)CC2)=CC(=C(C#N)C#N)C1	-4.5%	13µM*	14.7%	4.3%	18.4µM*	6.2%
CCN(CCCn1c(=S)[nH]c2ccc(N3CCOCC3)cc2c1=O)c1ccccc1	u	20.6µM*	u	u	11.6µM*	-49.8%
CC(C)[C@H](NC(=O)C1CC(=O)N(c2ccc(F)cc2)C1)C(=O)N1CCCCC1 (stereo partly specified)	13.5%	u	-7.4%	13.0%	u	0.0%
O=C(COc1ccc2ccc(=O)oc2c1)NC1CCN(Cc2ccccc2)CC1	-5.4%	-6.0%	8.8%	-5.9%	-10.2%	-11.3%
COc1cc(C(=O)N2CCCCC2c2cc(C(=O)Nc3ccccc3Cl)no2)cc(OC)c1C (stereo unspecified)	u	18.4µM*	u	-20.7%	u	-29.4%
COC(=O)C1CCN(Cc2ccc3c(c2)CN(C(=O)c2cc4ccccc4n2C)CCO3)CC1	x	u	x	x	12.3%[9.04 µM]	x
O=C(c1ccco1)N1C(=O)c2cccc3cccc1c23	22.1%	18.4µM*	-6.4%	12.2%	11.6µM*	-11.9%
N#CC1=C(N)Oc2c(ccc3ccccc23)C1c1ccsc1 (stereo unspecified)	13µM*	0.581µM*	u	5.8µM*	0.82µM*	-24.5%
COc1ccccc1C(=O)Nc1ccc2c(c1)nc(CCNC(=O)c1ccco1)n2C	u	0.92µM*	u	4.61µM*	1.3µM*	-14.5%
Cc1ccc(SCc2[nH]nc3c2C(c2ccco2)C(C#N)=C(N)O3)cc1 (stereo unspecified)	u	u	u	-23.9%	u	12.6µM*
SMILES	HT1080NT lethal	TDP1 cell noCPT	TGFb SMAD3 inh	HT1080 IDH1KD tx	TDP1 cell CPT	HepG2 viability
COc1ccc(OC)c(Nc2nc(-c3ccncc3)nc3ccccc23)c1	5.3%	7.31µM*	6.3%	-10.8%	18.4µM*	-17.2%
COCc1[nH]nc2c1C1(C(=O)N(C)c3ccccc31)C(C#N)=C(N)O2 (stereo unspecified)	-3.0%	-1.0%	3.4%	-2.9%	-2.8%	-1.4%
CCOC(=O)[C@@H](NC(=O)CC[C@H]1O[C@@H](n2ccc(=O)[nH]c2=O)[C@H](O)[C@@H]1O)C(C)C	4.2%	31.0%	-11.0%	8.9%	-0.6%	5.0%
Cn1ccc2cc(S(=O)(=O)N3CCN(C(=O)Nc4cccc(F)c4)CC3)ccc21	x	x	-28.5%	x	x	-20.8%
C/C(=N\Nc1ccc(S(=O)(=O)N2CCOCC2)cc1[N+](=O)[O-])C(C)C	-8.6%	u	-0.2%	-5.3%	u	8.8%
CCCCNC(=O)CC1NCCNC1=O (stereo unspecified)	6.1%	-0.5%	0.0%	12.9%	-0.4%	35.3%
COc1ccc(C(CNC(=O)COc2ccc(Br)cc2F)N2CCCC2)cc1 (stereo unspecified)	10.2%	-26.0%	13.4%	9.9%	-15.6%	-1.2%
c1ccc(CN2CCN(c3nc4ccccc4c4ccccc34)CC2)cc1	-2.0%	u	u	0.4%	20.6µM*	-8.0%
COc1cc(-c2nnc(-c3ccco3)o2)ccc1OCc1ccccc1	-16.6%	u	3.0%	-27.2%	u	-10.5%

Screening data from PubChem BioAssay.
